PubChem BioAssay (EPA / NIEHS)
Values joined by “and” are separate entries in the source; they are usually repeats but may differ in a detail not shown here. Equal entries are not always repeated. Results filed as inconclusive are left out. The source holds several records for some structures; these can differ, active in one and inactive in another. Active and inactive are the calls of the source. Rule for the calls, unless noted: active = hit-call score of the fitted dose curve at least 0.9, where 1 is the maximum; inactive = score below 0.9.

Key:
[1] = target: Glucocorticoid receptor (Homo sapiens) (UniProt P04150); experiment: ATG_GR_TRANS: Attagene TRANS-FACTORIAL HepG2 Assay for human Glucocorticoid Receptor (GR) (AID 2282978; active = hit-call score of the fitted dose curve at least 0.9, where 1 is the maximum;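 note: activators score as hits since higher reporter transcript over DMSO is fitted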); conditions: HepG2 Attagene TRANS GR reporter, mRNA transcription
In short: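 Transiently transfected HepG2 cells express chimeric NR-GAL4 proteins acting on GAL4-UAS reporter units. Compounds are applied for 24 h. mRNA induction over DMSO is measured by capillary electrophoresis.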

[2] = target: Bile acid receptor (Homo sapiens) (UniProt Q96RI1); experiment: ATG_FXR_TRANS: Attagene TRANS-FACTORIAL HepG2 Assay for Farnesoid X Receptor (FXR) (AID 2282979; active = hit-call score of the fitted dose curve at least 0.9, where 1 is the maximum;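 note: hits raise reporter mRNA above DMSO so AC50 marks FXR activation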); conditions: HepG2 Attagene TRANS FXR-GAL4 reporter transcription
In short: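 After 24 h chemical treatment of transfected HepG2 cells, GAL4-UAS reporter transcripts driven by an exogenous FXR-GAL4 fusion were measured by RT-PCR and capillary electrophoresis. Increases over DMSO were fitted.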

[3] = target: Hepatocyte nuclear factor 4-alpha (Homo sapiens) (UniProt P41235); experiment: ATG_HNF4a_TRANS: Attagene TRANS-FACTORIAL HepG2 Assay for human Hepatocyte Nuclear Factor 4 alpha (HNF4a) (AID 2282982; active = hit-call score of the fitted dose curve at least 0.9, where 1 is the maximum); conditions: HepG2 HNF4a transactivation reporter, mRNA readout
In short: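 HepG2 cells transiently transfected with HNF4a-Gal4 chimera and GAL4-UAS reporter units, dosed for 24 h. Reporter mRNA measured by RT-PCR, fluorescent primer extension and capillary electrophoresis; gain-of-signal fitted relative to DMSO.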

[4] = ATG_M_32_TRANS: Attagene TRANS-FACTORIAL HepG2 Assay for M32 Transcription Factor (Internal Marker) (AID 2282984; active = hit-call score of the fitted dose curve at least 0.9, where 1 is the maximum;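 note: transcript level of a background control reporter unit measured by RT-PCR and capillary electrophoresis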); conditions: HepG2 Attagene TRANS M32 internal marker reporter
In short: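 HepG2 cells transiently transfected with GAL4-UAS reporter units, dosed for 24 hours. Reporter mRNA quantified by RT-PCR, 6-FAM labelling, HpaI digestion and capillary electrophoresis; internal-marker signal fitted upward relative to DMSO.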

[5] = target: Nuclear receptor subfamily 4 group A member 2 (Homo sapiens) (UniProt P43354); experiment: ATG_NURR1_TRANS: Attagene TRANS-FACTORIAL HepG2 Assay for human Nuclear Receptor Related Protein 1 (NURR1) (AID 2282985; active = hit-call score of the fitted dose curve at least 0.9, where 1 is the maximum); conditions: HepG2 Attagene TRANS reporter, mRNA readout
In short: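 HepG2 cells transiently transfected with NURR1-Gal4 chimera and GAL4-UAS reporter units; after 24 hr compound exposure, reporter mRNA quantified by RT-PCR and capillary electrophoresis; gain of signal fitted against DMSO.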

[6] = target: Transcriptional activator Myb (Homo sapiens) (UniProt P10242); experiment: ATG_Myb_CIS: Attagene CIS-FACTORIAL HepG2 Assay for human Myeloblastosis (Myb) Proto-Oncogene Transcription Factor (AID 2282986); conditions: HepG2 Attagene CIS-FACTORIAL Myb reporter transcription; actives raise or lower the signal
In short: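 Using HepG2 liver cells bearing transiently transfected cis-promoter reporter constructs, the assay measures induction or loss of reporter mRNA after 24 hours of dosing. Detection used fluorescently labeled RT-PCR products separated by capillary electrophoresis.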

[7] = target: Nuclear respiratory factor 1 (Homo sapiens) (UniProt Q16656); experiment: ATG_NRF1_CIS: Attagene CIS-FACTORIAL HepG2 Assay for human Nuclear Respiratory Factor 1 (NRF1) Orphan Gene (AID 2282987); conditions: HepG2 NRF1 cis-element reporter, Attagene multiplex; actives raise or lower the signal
In short: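 Reporter mRNA induction or loss in HepG2 cells after 24 h dosing; cis-regulated reporter constructs report endogenous transcription-factor activity. Quantified by RT-PCR/capillary electrophoresis fluorescence, DMSO-referenced.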

[8] = target: Myc proto-oncogene protein (Homo sapiens) (UniProt P01106); experiment: ATG_Myc_CIS: Attagene CIS-FACTORIAL HepG2 Assay for human Myelocytomatosis (Myc) Proto-Oncogene Transcription Factor (AID 2282990); conditions: HepG2, Attagene cis-reporter transcription factor activity; actives raise or lower the signal
In short: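 Fluorescence intensity of reporter-specific cDNA fragments, separated by capillary electrophoresis, gives the signal. Transfected HepG2 cells carrying cis-promoter reporter constructs are incubated with compound for 24 h; DMSO serves as baseline.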

[9] = ATG_NRF2_ARE_CIS: Attagene CIS-FACTORIAL HepG2 Assay for human Nuclear Factor Erythroid 2 Related Factor 2 (NFR2) response to Antioxidant Response Elements (ARE) (AID 2282992); conditions: HepG2 Attagene ARE/NRF2 reporter, transcription factor activity; actives raise or lower the signal;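 for AC50: reporter mRNA level measured by RT-PCR and capillary electrophoresis fluorescence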
In short: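 Transient MRTU transfection of HepG2; 24 h compound exposure; TriZol RNA, RT with oligo(dT), PCR, 6-FAM primer extension, HpaI cut, CE. Bidirectional fit vs DMSO.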

[10] = BSK_3C_TissueFactor: BioMAP Diversity Plus: 3C Assay for Tissue Factor Biomarker Activity (AID 2282997); conditions: BioMAP 3C HUVEC, tissue factor biomarker readout; actives raise or lower the signal
In short: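 Endothelial monolayers (human umbilical vein, primary) are dosed, incubated 24 h, and assayed for Tissue Factor by ELISA; DMSO serves as negative control for bidirectional fitting.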

[11] = BSK_3C_uPAR: BioMAP Diversity Plus: 3C Assay for Urokinase-type plasminogen activator receptor (uPAR) Biomarker Activity (AID 2282998); conditions: BioMAP 3C HUVEC, uPAR biomarker ELISA; actives raise or lower the signal
In short: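 Values derive from bidirectional curve fitting relative to DMSO, which served as baseline of activity. uPAR was measured by ELISA in human umbilical vein endothelial primary cultures 24 h after compound addition.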

[12] = BSK_3C_VCAM1: BioMAP Diversity Plus: 3C Assay for Vascular cell adhesion molecule 1 (VCAM1) Biomarker Activity (AID 2282999); conditions: BioMAP 3C HUVEC, VCAM1 ELISA, cytokine-stimulated; actives raise or lower the signal
In short: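 Human umbilical vein endothelial cells (3C system), biomarker read by ELISA 24 h after dosing; bidirectional fit against DMSO baseline. Cytotoxicity tracked by SRB total-protein staining in parallel cultures at biomarker time.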

[13] = BSK_4H_Eotaxin3: BioMAP Diversity Plus: 4H Assay for Eotaxin 3 Biomarker Activity (AID 2283000); conditions: primary human endothelial cells (HUVEC); actives raise or lower the signal
In short: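 ELISA quantitation of CCL26 (Eotaxin-3) protein from chemically dosed human vascular endothelial cells at 24 h; increases and decreases both scored relative to DMSO-treated baseline.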

[14] = target: Oxysterols receptor LXR-alpha (Homo sapiens) (UniProt Q13133); experiment: ATG_LXRa_TRANS: Attagene TRANS-FACTORIAL HepG2 Assay for human Liver X Receptor alpha (LXRa) (AID 2282980; active = hit-call score of the fitted dose curve at least 0.9, where 1 is the maximum); conditions: HepG2 Attagene TRANS reporter, LXRa transactivation
In short: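 In this multiplexed TRANS system, compounds act on HepG2 cells carrying GAL4-UAS reporter units and a receptor-GAL4 fusion for 24 h. Induced reporter RNA is amplified, fluorescently labelled and sized by capillary electrophoresis, with DMSO as baseline.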

[15] = ATG_M_06_TRANS: Attagene TRANS-FACTORIAL HepG2 Assay for M06 Transcription Factor (Internal Marker) (AID 2282983; active = hit-call score of the fitted dose curve at least 0.9, where 1 is the maximum;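 note: reporter transcript level by RT-PCR then capillary electrophoresis fluorescence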); conditions: HepG2 Attagene TRANS M06 internal marker reporter
In short: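 Internal-marker background readout from a multiplexed TRANS reporter system in HepG2; 24 h dosing; mRNA induction quantified by RT-PCR plus capillary electrophoresis fluorescence; DMSO as negative control and baseline.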

[16] = ATG_NFI_CIS: Attagene CIS-FACTORIAL HepG2 Assay for human Nuclear Factor I (NFI) (AID 2282989); conditions: HepG2 cis-regulatory reporter, NFI response element transcription; actives raise or lower the signal
In short: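 Multiplexed cis-reporter system in human HepG2 cells reports native TF activity as reporter mRNA induction 24 h post-dose. Fragments labelled with 6-FAM, HpaI-digested and resolved by capillary electrophoresis; activity fitted both directions versus DMSO.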

[17] = ATG_Oct_MLP_CIS: Attagene CIS-FACTORIAL HepG2 Assay for human Octamer-Binding Transcription Factor (Oct) (AID 2282993); conditions: HepG2 Attagene cis-factorial Oct reporter, mRNA; actives raise or lower the signal
In short: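 After 24 h compound exposure, transfected HepG2 cells were lysed for total RNA; reporter-specific cDNA was PCR-amplified, fluorescently labelled and sized by capillary electrophoresis. Bidirectional curve fitting used DMSO as baseline.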

[18] = target: Cellular tumor antigen p53 (Homo sapiens) (UniProt P04637); experiment: ATG_p53_CIS: Attagene CIS-FACTORIAL HepG2 Assay for human p53 Transcription Factor (AID 2282994); conditions: HepG2 p53 cis-element reporter, Attagene mRNA; actives raise or lower the signal
In short: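 HepG2, transient MRTU transfection (cis promoter elements, endogenous TFs); 24 h dosing; RNA isolation, RT-PCR, 6-FAM primer extension, HpaI digest, CE fluorescence; bidirectional fit vs DMSO.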

[19] = target: Oxysterols receptor LXR-beta (Homo sapiens) (UniProt P55055); experiment: ATG_LXRb_TRANS: Attagene TRANS-FACTORIAL HepG2 Assay for human Liver X Receptor beta (LXRb) (AID 2282981; active = hit-call score of the fitted dose curve at least 0.9, where 1 is the maximum); conditions: HepG2 Attagene TRANS GAL4-LXRb reporter, mRNA
In short: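 HepG2 cells transiently transfected with GAL4-UAS reporter units for chimeric NR-Gal4 proteins, dosed for 24 h. Reporter transcripts measured by RT-PCR and capillary electrophoresis; gain-of-signal fitting relative to DMSO.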

Measured: AC50

Sequence of Transcriptional activator Myb (Homo sapiens) (P10242 whole entry, looked up): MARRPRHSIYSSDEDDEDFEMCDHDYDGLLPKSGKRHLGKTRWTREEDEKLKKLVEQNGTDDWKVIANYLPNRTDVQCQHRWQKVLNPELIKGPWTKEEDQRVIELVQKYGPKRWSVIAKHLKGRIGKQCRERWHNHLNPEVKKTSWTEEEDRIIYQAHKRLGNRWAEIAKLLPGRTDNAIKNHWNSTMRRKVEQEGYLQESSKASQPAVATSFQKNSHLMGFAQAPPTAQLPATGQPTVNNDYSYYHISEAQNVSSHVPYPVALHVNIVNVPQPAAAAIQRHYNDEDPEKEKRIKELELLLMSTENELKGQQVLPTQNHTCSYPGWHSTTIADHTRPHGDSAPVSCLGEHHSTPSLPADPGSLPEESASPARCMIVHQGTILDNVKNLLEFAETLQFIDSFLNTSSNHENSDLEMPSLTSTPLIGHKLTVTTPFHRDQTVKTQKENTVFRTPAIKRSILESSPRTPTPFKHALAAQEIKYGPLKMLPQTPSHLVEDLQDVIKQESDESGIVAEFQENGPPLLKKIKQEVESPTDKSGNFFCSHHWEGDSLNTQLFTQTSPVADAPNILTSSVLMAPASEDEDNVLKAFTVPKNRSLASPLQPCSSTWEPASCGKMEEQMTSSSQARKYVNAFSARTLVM
Sequence of Hepatocyte nuclear factor 4-alpha (Homo sapiens) (P41235 whole entry, looked up, the tested form may be a part): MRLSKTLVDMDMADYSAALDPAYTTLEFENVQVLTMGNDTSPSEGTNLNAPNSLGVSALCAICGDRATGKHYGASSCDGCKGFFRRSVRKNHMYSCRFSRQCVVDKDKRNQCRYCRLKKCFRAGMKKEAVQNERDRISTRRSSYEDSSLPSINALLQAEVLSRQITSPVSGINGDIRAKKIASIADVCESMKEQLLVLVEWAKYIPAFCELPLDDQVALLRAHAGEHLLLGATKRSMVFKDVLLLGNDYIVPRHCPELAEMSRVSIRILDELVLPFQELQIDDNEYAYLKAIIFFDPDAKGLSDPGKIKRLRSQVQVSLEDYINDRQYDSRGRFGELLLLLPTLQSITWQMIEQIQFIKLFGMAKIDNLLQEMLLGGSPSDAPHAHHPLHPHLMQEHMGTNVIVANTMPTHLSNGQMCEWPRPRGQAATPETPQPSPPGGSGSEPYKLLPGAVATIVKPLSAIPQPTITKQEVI
Sequence of Oxysterols receptor LXR-alpha (Homo sapiens) (Q13133 whole entry, looked up, the tested form may be a part): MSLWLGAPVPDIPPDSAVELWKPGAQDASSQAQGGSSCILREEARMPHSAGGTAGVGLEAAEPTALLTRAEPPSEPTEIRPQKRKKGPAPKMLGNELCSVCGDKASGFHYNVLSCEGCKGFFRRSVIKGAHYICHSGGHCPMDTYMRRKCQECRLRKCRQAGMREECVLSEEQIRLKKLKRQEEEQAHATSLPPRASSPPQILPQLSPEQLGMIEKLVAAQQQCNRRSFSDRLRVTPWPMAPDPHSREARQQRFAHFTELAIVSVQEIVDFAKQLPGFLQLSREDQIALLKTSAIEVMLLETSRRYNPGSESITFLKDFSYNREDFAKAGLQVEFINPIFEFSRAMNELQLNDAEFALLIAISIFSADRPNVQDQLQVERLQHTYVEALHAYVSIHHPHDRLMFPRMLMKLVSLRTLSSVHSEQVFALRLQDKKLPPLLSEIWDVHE
Sequence of Cellular tumor antigen p53 (Homo sapiens) (P04637 whole entry, looked up): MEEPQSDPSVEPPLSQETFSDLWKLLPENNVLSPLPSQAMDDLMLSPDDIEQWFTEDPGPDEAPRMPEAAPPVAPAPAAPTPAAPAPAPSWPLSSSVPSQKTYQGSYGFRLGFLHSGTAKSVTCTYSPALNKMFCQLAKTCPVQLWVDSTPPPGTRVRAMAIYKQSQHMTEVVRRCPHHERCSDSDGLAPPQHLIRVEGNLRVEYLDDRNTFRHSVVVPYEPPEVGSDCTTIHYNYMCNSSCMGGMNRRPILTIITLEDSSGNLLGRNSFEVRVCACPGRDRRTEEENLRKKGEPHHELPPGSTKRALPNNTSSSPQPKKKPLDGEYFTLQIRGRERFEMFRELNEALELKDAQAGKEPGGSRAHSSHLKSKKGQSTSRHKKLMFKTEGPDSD
Sequence of Nuclear receptor subfamily 4 group A member 2 (Homo sapiens) (P43354 whole entry, looked up, the tested form may be a part): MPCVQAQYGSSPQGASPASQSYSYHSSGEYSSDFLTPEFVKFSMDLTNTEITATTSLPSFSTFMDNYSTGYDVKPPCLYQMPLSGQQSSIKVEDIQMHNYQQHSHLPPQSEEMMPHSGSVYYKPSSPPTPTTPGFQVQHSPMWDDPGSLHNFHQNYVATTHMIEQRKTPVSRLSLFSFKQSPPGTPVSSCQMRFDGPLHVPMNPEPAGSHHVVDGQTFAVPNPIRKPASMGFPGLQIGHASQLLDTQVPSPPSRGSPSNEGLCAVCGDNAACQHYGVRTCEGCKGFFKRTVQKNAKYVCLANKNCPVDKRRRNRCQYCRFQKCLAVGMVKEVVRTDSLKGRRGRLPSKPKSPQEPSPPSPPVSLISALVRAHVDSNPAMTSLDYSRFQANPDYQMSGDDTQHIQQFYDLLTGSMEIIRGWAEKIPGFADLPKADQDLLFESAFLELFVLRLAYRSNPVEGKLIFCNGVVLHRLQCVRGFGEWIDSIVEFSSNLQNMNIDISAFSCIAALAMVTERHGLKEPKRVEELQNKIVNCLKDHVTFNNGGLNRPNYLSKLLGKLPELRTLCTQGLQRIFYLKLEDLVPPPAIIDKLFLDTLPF
Sequence of Glucocorticoid receptor (Homo sapiens) (P04150 whole entry, looked up, the tested form may be a part): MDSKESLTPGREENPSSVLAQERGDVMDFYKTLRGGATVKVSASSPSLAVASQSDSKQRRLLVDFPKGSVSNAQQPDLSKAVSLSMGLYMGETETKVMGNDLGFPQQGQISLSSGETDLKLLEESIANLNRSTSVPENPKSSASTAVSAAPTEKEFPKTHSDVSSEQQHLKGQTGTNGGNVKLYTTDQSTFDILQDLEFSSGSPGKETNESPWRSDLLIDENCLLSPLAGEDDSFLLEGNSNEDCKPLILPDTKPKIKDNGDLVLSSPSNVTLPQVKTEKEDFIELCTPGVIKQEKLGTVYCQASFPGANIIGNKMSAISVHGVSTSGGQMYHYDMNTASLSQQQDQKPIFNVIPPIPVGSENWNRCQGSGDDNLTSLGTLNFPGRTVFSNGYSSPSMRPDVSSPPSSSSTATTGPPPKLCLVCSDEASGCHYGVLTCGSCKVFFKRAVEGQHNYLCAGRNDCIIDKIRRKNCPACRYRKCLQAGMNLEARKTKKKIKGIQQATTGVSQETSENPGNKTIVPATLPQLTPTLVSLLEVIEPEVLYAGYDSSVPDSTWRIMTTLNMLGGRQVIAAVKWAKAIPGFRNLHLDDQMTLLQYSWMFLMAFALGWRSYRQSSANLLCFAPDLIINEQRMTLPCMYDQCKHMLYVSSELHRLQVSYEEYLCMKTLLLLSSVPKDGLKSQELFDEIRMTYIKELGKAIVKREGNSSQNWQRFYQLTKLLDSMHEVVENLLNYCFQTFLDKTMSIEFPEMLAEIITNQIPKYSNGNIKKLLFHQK
Sequence of Myc proto-oncogene protein (Homo sapiens) (P01106 whole entry, looked up, the tested form may be a part): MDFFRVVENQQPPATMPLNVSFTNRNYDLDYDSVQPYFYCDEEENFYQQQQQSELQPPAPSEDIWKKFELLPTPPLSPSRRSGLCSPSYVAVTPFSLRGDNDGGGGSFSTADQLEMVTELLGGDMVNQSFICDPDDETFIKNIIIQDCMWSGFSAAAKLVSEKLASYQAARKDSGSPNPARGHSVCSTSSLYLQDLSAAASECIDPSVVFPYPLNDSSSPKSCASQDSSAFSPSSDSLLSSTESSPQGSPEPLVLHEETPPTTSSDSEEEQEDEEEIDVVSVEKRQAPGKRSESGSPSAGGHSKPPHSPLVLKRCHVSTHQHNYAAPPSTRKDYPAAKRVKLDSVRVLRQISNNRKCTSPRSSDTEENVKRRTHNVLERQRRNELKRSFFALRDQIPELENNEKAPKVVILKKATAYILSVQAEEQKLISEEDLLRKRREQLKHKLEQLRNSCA
Sequence of Bile acid receptor (Homo sapiens) (Q96RI1 whole entry, looked up, the tested form may be a part): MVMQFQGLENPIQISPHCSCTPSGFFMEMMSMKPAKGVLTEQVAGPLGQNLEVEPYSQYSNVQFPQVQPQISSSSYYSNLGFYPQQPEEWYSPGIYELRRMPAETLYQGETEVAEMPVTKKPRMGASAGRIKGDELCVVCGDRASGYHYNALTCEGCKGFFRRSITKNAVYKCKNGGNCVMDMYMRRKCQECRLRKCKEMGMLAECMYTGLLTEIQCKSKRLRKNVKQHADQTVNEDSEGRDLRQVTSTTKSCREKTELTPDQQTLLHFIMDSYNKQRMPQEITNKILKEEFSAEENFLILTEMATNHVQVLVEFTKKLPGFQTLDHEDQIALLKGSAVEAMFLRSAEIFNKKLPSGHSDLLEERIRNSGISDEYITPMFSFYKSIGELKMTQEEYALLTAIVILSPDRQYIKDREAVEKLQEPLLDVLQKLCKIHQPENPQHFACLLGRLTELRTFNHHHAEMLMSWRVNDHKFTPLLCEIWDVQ
Sequence of Nuclear respiratory factor 1 (Homo sapiens) (Q16656 whole entry, looked up): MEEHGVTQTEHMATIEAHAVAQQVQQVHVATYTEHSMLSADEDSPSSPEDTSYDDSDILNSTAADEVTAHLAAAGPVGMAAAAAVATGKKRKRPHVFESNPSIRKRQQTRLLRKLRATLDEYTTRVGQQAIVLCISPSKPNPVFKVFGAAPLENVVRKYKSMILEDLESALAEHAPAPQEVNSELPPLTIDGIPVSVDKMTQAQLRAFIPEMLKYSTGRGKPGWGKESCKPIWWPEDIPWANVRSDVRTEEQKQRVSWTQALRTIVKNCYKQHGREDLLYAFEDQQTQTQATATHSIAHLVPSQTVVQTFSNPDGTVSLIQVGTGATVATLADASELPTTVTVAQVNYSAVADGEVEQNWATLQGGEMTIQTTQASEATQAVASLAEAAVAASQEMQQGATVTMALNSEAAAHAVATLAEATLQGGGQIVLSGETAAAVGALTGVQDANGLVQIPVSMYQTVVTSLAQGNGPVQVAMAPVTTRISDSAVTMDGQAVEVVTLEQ

COc1cc(C(C)C)c2c(c1)S(=O)(=O)N(COc1cc(=O)n3cccc(OCCN4CCCCC4)c3n1)C2=O
inactive: [1] | [3] | [4] | [5] | [6] | [7] | [10]
active: [2] 4.68 µM | [8] 2.75 µM | [9] 1.29 µM | [11] 2.89 µM | [12] 5.38 µM | [13] 8.57 µM

Cc1ccc(S(=O)(=O)NC(=O)NN2CCCCCC2)cc1
not listed: [2] | [3] | [6] | [18] | [19]
inactive: all other assays above

C[Si](C)(C)C(F)(F)C(F)(F)C(F)(F)F
not listed: [16] | [19]
inactive: all other assays above

C=CCc1cc(S(=O)(=O)c2ccc(O)c(CC=C)c2)ccc1O
active: [7] 33.4 µM | [9] 7.04 µM | [10] 32 µM | [11] 12.8 µM | [12] 32 µM | [13] 27.1 µM
not listed: [3] | [5] | [14] | [18] | [19]
inactive: all other assays above

OC(O)(C(F)C(O)(O)C(F)(F)F)C(F)(F)F
active: [5] 31.5 µM and 19.1 µM | [7] 38.6 µM and 72.7 µM | [16] 52.4 µM and 51.5 µM | [9] 39.4 µM | [18] 28.4 µM and 21.2 µM | [10] 13.6 µM | [11] 15.2 µM | [13] 53.3 µM and 53.6 µM
inactive: [1] | [2] | [14] | [3] | [15] | [4] | [6] | [8] | [9] | [17] | [10] | [11] | [12]

FC(F)(F)COC(OCC(F)(F)F)OCC(F)(F)F
not listed: [3] | [4] | [6] | [14] | [16]
inactive: all other assays above

CCCCCCCCN(C)C
not listed: [2] | [3] | [4] | [14] | [17] | [19]
inactive: all other assays above
